Screening data from PubChem BioAssay.
LMP1 NFkB inh – reduces LMP1-driven NF-kappaB luciferase signal; LMP1-induced NF-kappaB luciferase reporter cells, luminescence; inhibition, % at 12.5 µM; actives 0.69% (n = 350,000); AID 504558; in the data active = inhibition above about 41%
TWEAK Fn14 block – inhibitors of TWEAK-Fn14 interaction signaling; TWEAK-stimulated Fn14 reporter cells, luciferase luminescence, 8 h; inhibition, % at 10 µM; actives 2% (n = 360,000); in the data active = inhibition above about 50%
TROY NFkB inh – TROY signaling inhibition; Q293 LMP1-TROYcd NF-kB luciferase reporter, 4 h; inhibition, % at 10 µM; actives 0.98% (n = 360,000);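 active = compounds whose plate-normalised and pattern-corrected inhibition of the luciferase reporter signal at the single screening dose is 50% or more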
Shn3 3UTR inh – Schnurri-3 reporter inhibition in Clone20 osteoblasts; actives 0.52% (n = 360,000); inhibition, % at 12.5 µM; Clone20 osteoblast Shn3 3'UTR firefly luciferase, 24 h; AID 588674;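 active = mean inhibition of at least 75% with every replicate also reaching 75%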
Peg3 prom inh – inhibitors of Peg3 promoter; HeLa PEG-Prom luciferase reporter, luminescence, overnight; inhibition, % at 20 µM; actives 1.7% (n = 360,000);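 active = inhibition of at least 50% at 20 µM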
MITF TRPM1 inh – MITF TRPM1 promoter inhibition in SK-MEL-5 cells; SK-MEL-5 TRPM1 promoter luciferase, 24 h; actives 0.83% (n = 330,000); inhibition, % at 12.5 µM;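 active = mean inhibition across replicates of 60% or more, whatever share of single replicates reaches that level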
Each line names hits and unclear results; the compound was inactive in the other large screens. An excerpt weighted towards active compounds, which were near 4.1% of everything screened.

COc1cccc(-c2nc(-c3ccccn3)no2)c1OC	none
CN(C)c1cc[n+](CC(=O)c2ccc(-c3ccccc3)cc2)cc1	MITF TRPM1 inh 70
O=C(CSc1nc2ccccc2s1)Nc1ccc(N2CCOCC2)c(Cl)c1	none
CCOc1ccc(NC(=O)/C(C#N)=C/c2cn(CC(=O)O)c3ccccc23)cc1	TWEAK Fn14 block 92
COc1cc(NCCCCCCN)c2ncccc2c1OC	LMP1 NFkB inh 56.4
O=C(NCCC1=CCCCC1)c1cc(-c2ccccn2)nc2ccccc12	none
CC1CCN(C(=O)c2ccc(S(=O)(=O)Cc3ccccc3F)c([N+](=O)[O-])c2)CC1	TWEAK Fn14 block 63
CCN(CC(=O)Nc1c(F)cccc1F)C(=O)CCNC(=O)c1ccc([N+](=O)[O-])cc1	none
